Columns and labels:
Type in all cases: functional
[1] = biological target: Solute carrier family 2, facilitated glucose transporter member 1 (Homo sapiens) (UniProt P11166); assay: ST_JUDE_LEISH: Cytotoxicity at 2uM final concentration against transgenic Leishmania Mexicana promastigotes LmGLUT1 that are glucose transport deficient and complemented with the human glucose transporter GLUT1. Activity is measured by DNA content using SYBR green in vitro
[2] = biological target: Hexose transporter 1 (Plasmodium falciparum) (UniProt O97467); assay: ST_JUDE_LEISH: Cytotoxicity at 2uM final concentration against transgenic Leishmania Mexicana promastigotes LmPfHT that are glucose transport deficient and complemented with the Plasmodium falciparum hexose transporter. Activity is measured by DNA content using SYBR green in vitro
[3] = biological target: Glucose transporter (Leishmania mexicana) (UniProt O61059); assay: ST_JUDE_LEISH: Cytotoxicity at 2uM final concentration against transgenic Leishmania Mexicana promastigotes LmGT2 that are glucose transport deficient and complemented with the L. Mexicana glucose transporter 2. Activity is measured by DNA content using SYBR green in vitro

Chain of Solute carrier family 2, facilitated glucose transporter member 1 (Homo sapiens) (P11166 whole entry): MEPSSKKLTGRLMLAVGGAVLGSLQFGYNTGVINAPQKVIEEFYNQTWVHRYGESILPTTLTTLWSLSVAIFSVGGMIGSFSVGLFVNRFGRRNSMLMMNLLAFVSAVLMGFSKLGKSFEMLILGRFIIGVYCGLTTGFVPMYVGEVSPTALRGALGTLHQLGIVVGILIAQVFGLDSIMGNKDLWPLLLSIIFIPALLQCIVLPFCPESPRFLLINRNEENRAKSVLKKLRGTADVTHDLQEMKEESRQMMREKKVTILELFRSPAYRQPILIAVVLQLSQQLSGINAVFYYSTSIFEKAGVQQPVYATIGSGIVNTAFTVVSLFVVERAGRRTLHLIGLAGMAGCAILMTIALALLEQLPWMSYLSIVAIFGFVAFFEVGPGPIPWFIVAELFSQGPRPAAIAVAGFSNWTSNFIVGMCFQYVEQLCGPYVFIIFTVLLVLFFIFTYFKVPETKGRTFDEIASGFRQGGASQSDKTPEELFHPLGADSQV

| Compound | inhibition [1] | inhibition [2] | inhibition [3] |
| --- | --- | --- | --- |
| NCCCNc1nccc(N2CCc3ncnc(Nc4ccc(OCc5cccc(F)c5)c(Cl)c4)c3C2)n1 | 2.13% | 4.48% | 4.02% |
| CC1CC(NCCCNc2cc(=O)c3ccccc3[nH]2)c2cc(Cl)c(Cl)c(Cl)c21 (stereo not given) | -1.12% | -1.47% | -2.15% |
| O=C(/C=C/c1ccc(Cl)c(Cl)c1)NCCCCCN1CCC(NC(=S)Nc2ccc(Cl)c(Cl)c2)CC1 | 4.99% | 5.09% | 3.5% |
| COc1ccc(NC(=O)[C@H](Cc2ccccc2)Nc2cc(C)nc(NCCc3ccc(F)cc3)n2)cc1 | 11.8% | 13% | 10% |
| Cc1ccc2[nH]c(-c3ccccc3)cc(=NN=Cc3cccnc3)c2c1 | 1.16% | 0.03% | -2.99% |
| CC(C)NC[C@@H](O)[C@H](Cc1ccccc1)NC(=O)c1cc2c3c(c1)c(C(C)C)cn3CCS(=O)(=O)N2C | 2.21% | 2.85% | 2.8% |
| Cc1ccc(NC(=O)c2ccc3ncccc3c2)cc1OC1CCN(C(C)C)C1 (stereo not given) | 8.85% | 10.2% | 9.34% |
| Cn1cc(C2CCN(CCCCCNC(=O)/C=C/c3ccc(Cl)c(Cl)c3)CC2)c2cc(O)ccc21 | 1.48% | 2.56% | 1.47% |
| COc1ccc(-c2cccc(NC(=O)c3ccc(C#N)cc3)c2)cc1CNC(C)C | 8.59% | 6.99% | 8.32% |
| Cc1cccc2nc(-c3ccc(-c4cccc(NC(=O)NCc5ccc(F)cc5)c4)cc3)[nH]c12 | 3.38% | 4.77% | 3.65% |
| COc1cc(OC)c(NC(=O)C2c3ccccc3C(=O)N(C)C2c2cccs2)cc1Cl (stereo not given) | 2.2% | 5.87% | 5.98% |
| Cc1csc(-c2nc(NCCc3c(C)noc3C)ncc2-c2ccsc2)n1 | 8.17% | 11.5% | 10.2% |
| CC(=NNC(S)=NCCc1ccccc1)c1ccccn1 | 57.4% | 68% | 23.6% |
| COc1ccc(NC(=O)/C=C/c2ccccc2Cl)cc1OCCN1CCC(O)(c2ccc(Cl)c(C(F)(F)F)c2)CC1 | 11.2% | 8.47% | 7.73% |
| OC(CN1CCN(c2cccc(Cl)c2)CC1)C(c1ccccc1)c1ccccc1 (stereo not given) | -1.02% | 2.99% | -2.94% |

From ChEMBL document CHEMBL3433997, “St. Jude Leishmania screening dataset” (2016)
